# Reference: PubChem BioAssay (Tox21)
# Inconclusive results are not listed. A number with no mark means an inactive call. Calls follow the shape of the dose curve; as a rule, active = well fitted curve in the direction sought with a large enough effect in the repeat runs; inconclusive = weak or mixed curves; inactive = no such curve, though single readings can be large; an effect the other way counts as inactive or inconclusive.
# Test: qHTS assay to identify small molecule antagonists of the thyroid receptor (TR) signaling pathway - cell viability counter screen (AID 743064); also: nearly all actives have a fitted effect of over 50% in size
# Settings: GH3.TRE-Luc viability, CellTiter-Fluor, 24 h; series mostly up to 70.3 µM; activity change, negative = cytotoxic: at the top concentration
# Outline: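 GH3.TRE-Luc cells, 4 h pre-plating; cpd + T3 1 nM final; 37 °C 23.5 h; CellTiter-Fluor 30 min; fluorescence read.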
# % is scaled to controls: 0 for no effect and ±100 for the full control effect.
row,Structure (SMILES),"activity change, negative = cytotoxic"
1,C=C(C)[C@H]1CN[C@H](C(=O)O)[C@H]1CC(=O)O,-16.1%
2,CC(C)(C)C(=O)Cl,16.7% [at 95 µM]
3,CCCCOC(C)=O,2.58% [at 95 µM]
4,CNC(=O)Oc1cc(C)c(N(C)C)c(C)c1,-23%
5,CCN(CC)C1CCCCC1,8.08%
6,O=S1(=O)OCCO1,2.94% [at 95 µM]
7,CCOP(=S)(OCC)SCCl,-14.3%
8,COc1ccccc1OC,-0.56%
9,Clc1nc(Cl)nc(Nc2ccccc2Cl)n1,0.813%
10,CN1COCN(Cc2cnc(Cl)s2)/C1=N\[N+](=O)[O-],19.1%
11,CCOP(=S)(OCC)Oc1ccc(Cl)cc1Cl,-6.5%
12,O=P(O)(O)c1ccccc1,6.72%
13,CCOC1Oc2ccc(OS(C)(=O)=O)cc2C1(C)C (configuration not stated),25.5%
14,N#CC(Br)(Br)C(N)=O,23.3%
15,CCCCS(=O)(=O)Cl,9.96%
16,Clc1ccc(C(Cl)(Cl)Cl)cn1,1.7%
17,O=C(Cl)c1ccccc1,2.01% [at 95 µM]
18,BrCC1CO1 (configuration not stated),-13% [at 95 µM]
19,NCCOS(=O)(=O)O,3.12%
20,CN=CNc1ccc(C)cc1C,-0.638%

# Test: qHTS assay to identify small molecule antagonists of the thyroid receptor (TR) signaling pathway (AID 743065); also: nearly all actives have a fitted effect of over 55% in size
# Settings: GH3.TRE-Luc, T3-stimulated luciferase inhibition, 23.5 h; series mostly up to 70.3 µM; activity, negative = inhibition: at the top concentration
# Outline: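 GH3.TRE-Luc rat pituitary cells (two TREs driving luciferase) were dosed with compound, then stimulated with 1 nM T3 (final) for 23.5 h at 37 C. ONE-Glo luminescence was the read-out, with CellTiter-Fluor fluorescence as the cytotoxicity counter-screen.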
row,Structure (SMILES),"activity, negative = inhibition"
1,ClCCCCl,8.36% [at 95 µM]
2,CC[C@H](N)c1ccccc1,3.53%
3,COC(=O)[C@@H](N)CCCN/C(N)=N/[N+](=O)[O-],1.31%
4,CCN(CC)CCOC(=O)C(O)(c1ccccc1)c1ccccc1,10.8%
5,BrCCc1ccccc1,0.587% [at 95 µM]
6,CCC(=O)OC1(c2ccccc2)CCN(C)CC1,42.8% [at 95 µM]
7,C[C@@H](N)[C@@H](O)c1ccccc1,0.702% [at 32.5 µM]
8,CCNc1nc(NCC)nc(SC)n1,0.0685%
9,CCNc1nc(Cl)nc(NC(C)(C)C)n1,-0.164%
10,CCOC(=O)N(C)N=O,12.6%
11,OCC(Cl)CCl (configuration not stated),10.6%
12,CCCOc1nn(C(=O)NS(=O)(=O)c2ccccc2C(=O)OC)c(=O)n1C,8.47%
13,CCN[C@@H](C)Cc1ccccc1,-15.8% [at 95 µM]
14,ClCCCCCCCl,0.922%
15,CCOC(=O)CC(SP(=S)(OC)OC)C(=O)OCC (configuration not stated),0.487%
16,C=C(C)[C@H]1CN[C@H](C(=O)O)[C@H]1CC(=O)O,-2.52%
17,CC(C)(C)C(=O)Cl,0.294% [at 95 µM]
18,CCCCOC(C)=O,-0.0842% [at 95 µM]
19,CNC(=O)Oc1cc(C)c(N(C)C)c(C)c1,-22.9%

row,Structure (SMILES),"activity, negative = inhibition"
1,CCN(CC)C1CCCCC1,1.35%
2,O=S1(=O)OCCO1,0.461% [at 95 µM]
3,CCOP(=S)(OCC)SCCl,-20.1%
4,COc1ccccc1OC,10.1%
5,Clc1nc(Cl)nc(Nc2ccccc2Cl)n1,-0.358%
6,CN1COCN(Cc2cnc(Cl)s2)/C1=N\[N+](=O)[O-],5.86%
7,CCOP(=S)(OCC)Oc1ccc(Cl)cc1Cl,-5.24%
8,CCC1(c2ccccc2)C(=O)N(COC)C(=O)N(COC)C1=O,15.4%
9,O=P(O)(O)c1ccccc1,-0.352%
10,CCOC1Oc2ccc(OS(C)(=O)=O)cc2C1(C)C (configuration not stated),0.942%
11,N#CC(Br)(Br)C(N)=O,-6.02%
12,CCCCS(=O)(=O)Cl,14.2%
13,Clc1ccc(C(Cl)(Cl)Cl)cn1,-0.1%
14,O=C(Cl)c1ccccc1,-7.3% [at 95 µM]
15,BrCC1CO1 (configuration not stated),-3.94% [at 95 µM]
16,NCCOS(=O)(=O)O,1.81%
17,CN(C)C1CCCCC1,19.2%
18,CN=CNc1ccc(C)cc1C,7.21%
